From PubChem BioAssay (EPA / NIEHS)
A structure can be active in one record and inactive in another. The source made the active and inactive calls. How the source made its calls: active means hit-call score of the fitted dose curve at least 0.9, where 1 is the maximum; inactive means score below 0.9.

These compounds were tested against Transcriptional activator Myb (Homo sapiens) (UniProt P10242) (assay: ATG_Myb_CIS: Attagene CIS-FACTORIAL HepG2 Assay for human Myeloblastosis (Myb) Proto-Oncogene Transcription Factor (AID 2282986)). Details: HepG2 Attagene CIS-FACTORIAL Myb reporter transcription; actives raise or lower the signal.
Chain of Transcriptional activator Myb (Homo sapiens) (P10242 whole entry, looked up): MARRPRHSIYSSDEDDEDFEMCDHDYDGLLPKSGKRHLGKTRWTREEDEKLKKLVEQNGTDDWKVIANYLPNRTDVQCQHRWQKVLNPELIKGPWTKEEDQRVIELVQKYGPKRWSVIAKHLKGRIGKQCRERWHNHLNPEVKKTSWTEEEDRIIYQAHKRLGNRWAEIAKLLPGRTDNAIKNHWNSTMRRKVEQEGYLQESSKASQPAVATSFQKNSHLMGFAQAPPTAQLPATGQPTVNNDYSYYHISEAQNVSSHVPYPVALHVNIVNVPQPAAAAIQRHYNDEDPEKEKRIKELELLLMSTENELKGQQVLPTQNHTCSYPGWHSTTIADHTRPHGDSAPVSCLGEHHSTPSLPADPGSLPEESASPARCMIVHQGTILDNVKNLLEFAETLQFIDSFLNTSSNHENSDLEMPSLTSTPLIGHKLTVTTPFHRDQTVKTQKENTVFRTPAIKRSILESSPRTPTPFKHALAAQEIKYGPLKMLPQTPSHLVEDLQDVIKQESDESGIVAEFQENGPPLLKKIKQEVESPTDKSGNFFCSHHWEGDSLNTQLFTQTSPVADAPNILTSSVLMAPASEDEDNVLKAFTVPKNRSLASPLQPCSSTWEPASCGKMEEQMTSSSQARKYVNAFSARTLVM
Procedure: ATG_CIS is a cell-based, multiplexed-readout assay that uses HepG2, a human liver cell line, with measurements taken at 24 hours after chemical dosing in a 24-well plate.ATG_Myb_CIS is one of 52 assay component(s) measured or calculated from the ATG_CIS assay. It is designed to make measurements of mRNA induction, a form of inducible reporter, as detected with fluorescence intensity signals by Reverse transcription polymerase chain reaction (RT-PCR) and Capillary electrophoresis technology.Data from the assay component ATG_Myb_CIS was analyzed into 1 assay endpoint. This assay endpoint, ATG_Myb_CIS, was analyzed with bidirectional fitting relative to DMSO as the negative control and baseline of activity. Using a type of inducible reporter, measures of mRNA for gain or loss-of-signal activity can be used to understand the reporter gene at the transcription factor-level as they relate to the gene MYB. Furthermore, this assay endpoint can be referred to as a primary readout, because this assay has produced multiple assay endpoints where this one serves a reporter gene function. To generalize the intended target to other relatable targets, this assay endpoint is annotated to the dna binding intended target family, where the subfamily is MYB proteins.
Human liver HepG2 cells are transiently transfected with multiple reporter transcription units (MRTUs) in 6-well plates using FuGene 6 reagent (Roche; 3 ml FuGene/1 mg DNA). The MRTU constructs are regulated by a cis-regulating element (promoter). […] A major difference between the CIS and TRANS system is that in CIS activities of endogenous TFs are measured, whereas the TRANS assay evaluates changes in activities of exogenous, chimeric NR-Gal4 proteins. […] At the end of 24 hour incubation, total RNA was isolated using TriZol reagent (Invitrogen). The isolated RNA is then reverse-transcribed using oligo(dT) primer and Mo-MLV reverse transcriptase (Invitrogen) with DNAse I (Ambion) treatment for 30 min. The one-tenth of the produced cDNA was amplified by PCR using Taq DNA polymerase (Invitrogen) and two reporter sequence-specific primers. The PCR products were fluorescently labeled by primer extension with 6-arboxyfluorescein (6-FAM) 5'-labeled reporter sequence-specific primer (2 min at 95 C, 20 s at 68 C and 10 min at 72 C) and these products were digested with 5U of HpaI (New England Biolabs) for 2h at 37 C. The fragments were purified using Qiaquick PCR columns (Qiagen), analyzed on an ABI 3130xL genetic analyzer (Applied Biosystems) with peak positions identified by using a set of X-rhodamine (ROX)-labeled MapMarker1000 molecular weight standards (BioVentures). The raw capillary electrophoresis data was processed using Attagraph software (Attagene).
For `COCC(C)OCC(C)O` (stereo not given), the outcome was “inactive”.
In the case of `c1ccc2c(c1)ccc1ccccc12`, the outcome is reported as “inactive”.
For `CCCCCCCCCCCCCCCS(=O)(=O)Oc1ccccc1`, the outcome was “inactive”.
With `CCCCCCCCC(=O)O` the outcome was “inactive”.
With `CCc1ccc(CCOc2ccc(CC3SC(=O)NC3=O)cc2)nc1` (stereo not given) the outcome was “inactive”.
For `CCC(=C(c1ccc(O)cc1)c1ccc(OCCN(C)C)cc1)c1ccccc1`, the AC50 was 11.3 µM (active) and the outcome was “inactive”.
`CC(=O)CC(C)(C)O` was tested, and the outcome was “inactive”.
For `CCCCCCCCCCCCc1ccccc1S(=O)(=O)O`, the outcome was “inactive”.
For `CCC(C)(C)C1CCC(O)CC1` (stereo not given), the outcome was “inactive”.
`CN1CCC[C@H]1c1cccnc1` was tested, and the outcome was “inactive”.
With `ClC1=C(Cl)C(Cl)(Cl)C(Cl)=C1Cl` the outcome was “inactive” and the AC50 was 13.6 µM (active).
In the case of `O=C(O)c1ccccc1C(c1ccc(O)cc1)c1ccc(O)cc1`, the outcome is reported as “inactive”.
In the case of `OCCC(F)(F)C(F)(F)C(F)(F)C(F)(F)C(F)(F)C(F)(F)F`, the outcome is reported as “inactive”.
In the case of `CCCOc1sc(C(=O)N2CCC(c3cc(CN)ccc3F)CC2)c(C)c1Br`, the outcome is reported as “inactive”.
For `NCC(F)(F)C(F)(F)C(F)(F)C(F)(F)C(F)(F)C(F)(F)C(F)(F)F`, the outcome was “inactive”.
For `NC(=O)N1C(=O)C(C(=O)c2cc(Cl)cs2)c2cc(F)c(Cl)cc21` (stereo not given), the outcome was “inactive”.
In the case of `O=C(OCCOCCOC(=O)c1ccccc1)c1ccccc1`, the outcome is reported as “inactive”.
For `FC(F)(I)C(F)(F)C(F)(F)C(F)(F)C(F)(F)C(F)(F)I`, the outcome was “inactive”.
With `CCCCC(CC)COC(=O)CCCCC(=O)OCc1ccccc1` (stereo not given) the outcome was “inactive”.
In the case of `CCCCCCCCCCCCN1CCCC1=O`, the outcome is reported as “inactive”.
For `CCCCCCCCOC(=O)CCCCCCCCC(=O)OCCCCCCCC`, the outcome was “inactive”.
With `Cc1oc(-c2ccccc2)nc1CCOc1ccc(C[C@H](Nc2ccccc2C(=O)c2ccccc2)C(=O)O)cc1` the outcome was “inactive”.
In the case of `CC(O)C(=O)O` (stereo not given), the outcome is reported as “inactive”.
`COCC(C)O` (stereo not given) was tested, and the outcome was “inactive”.
For `c1ccc2c(c1)Cc1ccccc1-2`, the outcome was “inactive”.
For `O=C1OC2(c3ccccc31)c1cc(Br)c(O)c(Br)c1Oc1c2cc(Br)c(O)c1Br`, the outcome was “inactive”.
For `O=[N+]([O-])c1ccc(O)cc1`, the outcome was “inactive”.
In the case of `CC(O)CO` (stereo not given), the outcome is reported as “inactive”.
In the case of `CCCOC(=O)c1ccc(O)cc1`, the outcome is reported as “inactive”.
For `C=C(C)C(=O)OCCC(F)(F)C(F)(F)C(F)(F)C(F)(F)C(F)(F)C(F)(F)F`, the outcome was “inactive”.
For `CCc1nn(C2CCCCC2)c2cc(C3(C#N)CCC(C(=O)O)CC3)ccc12` (stereo not given), the outcome was “inactive”.
In the case of `COC(=O)CCCCC(=O)OC`, the outcome is reported as “inactive”.
For `COc1cc(CCC(=O)CC(=O)CCc2ccc(O)c(OC)c2)ccc1O`, the AC50 was 67.6 µM (active).
In the case of `CC(C)(C)CC(C)(C)c1ccc(O)c(-n2nc3ccccc3n2)c1`, the outcome is reported as “inactive”.
For `CC[C@H](c1ccc(O)cc1)[C@@H](CC)c1ccc(O)cc1`, the outcome was “inactive”.
In the case of `CCCCOCCO`, the outcome is reported as “inactive”.
In the case of `CN1CCN(c2ccccc2/C=C2\SCCN(c3ccc(Cl)c(Cl)c3)C2=O)CC1`, the outcome is reported as “inactive”.
For `CC(C)(C)c1cccc(C(C)(C)C)c1O`, the outcome was “inactive”.
